# Assay results: PubChem BioAssay AID2061320 (National Center for Advancing Translational Sciences (NCATS), 2025)
# Records with an inconclusive call do not appear. Calls of active or inactive are those of the source. Calls follow the shape of the dose curve; as a rule, active = well fitted inhibition curve with a large enough effect; inconclusive = small, poorly fitted or top-dose-only effect; inactive = flat fitted curve, though single readings scatter.
# Assay: Identification of antibody-drug conjugate (ADC) payloads which are substrates of ATP-binding cassette drug efflux transporters: ABCG2-H460-MX20 cell line
# Details: H460-MX20 (ABCG2) viability, CellTiter-Glo, 48 h; series mostly up to 28.7 µM; activity change, negative = inhibition: at the top concentration
# Description: Antibody-drug conjugates (ADCs) feature an antibody recognizing a specific protein joined to a potent toxic payload. Numerous antibody-drug conjugates have received FDA approval; however, clinical resistance arises. Resistance mechanisms include decreased expression or mutation of the antibody target, impaired payload release, or increased expression of ATP-binding cassette (ABC) efflux transporters associated with multidrug resistance. We therefore sought to characterize the interaction of ABC multidrug transporters with ADC payloads. We performed a high-throughput screen with 27 common ADC payloads using cells lines expressing ABC transporters P-glycoprotein (P-gp, encoded by ABCB1) or ABCG2 (encoded by ABCG2). Confirmatory assays were also performed using cells transfected to express P-gp, ABCG2, or MRP1 (encoded by ABCC1). Several commonly used ADC payloads were substrates of P-gp, including calicheamicin gamma1, monomethyl auristatin E, DM1, and DM4. All the pyrrolobenzodiazepines tested - SJG136, SGD-1882, SG2057, and SG3199 - were substrates of P-gp, ABCG2, and MRP1. […] These findings highlight the risk of transporter-mediated resistance with certain ADC payloads and underscore the importance of selecting payloads that evade ABC transporter recognition in future ADC development.
# HEK-293 cells were transfected with empty vector (pcDNA) or vector containing the human ABCB1 (MDR-19), ABCG2 (R-5), or ABCC1 gene (MRP1) and were maintained in EMEM with 2 mg/mL G418 added to maintain transporter expression. The HeLa derivative KB-3-1 and the P-gp overexpressing KB-8-5-11 subline were maintained in DMEM; KB-8-5-11 additionally received 100 ng/mL colchicine. H460 parental cells were obtained from the Division of Cancer Treatment and Diagnosis Tumor Repository, National Cancer Institute at Frederick, MD and were cultured in RPMI. The ABCG2 expressing subline H460 MX20 was generated by selecting H460 cells in 20 nM mitoxantrone. Media in all cases was supplemented with 10% FBS and 1% penicillin-streptomycin. We explored 27 common ADC payloads, in two orthogonal, paired cell line sets-a drug selected and transfected set for each transporter--to identify substrates of the ABC transporters P-gp and ABCG2. Compounds were sourced from Levena Biopharma (San Diego, CA), Selleck Chem (Houston, TX), ChemieTek (Indianapolis, IN), or Microsource Discovery Systems (Gaylordsville, CT). Screening was performed as previously described. Briefly, cells were plated at a density of 500 cells/well in 1536 well plates with compounds added using a 1536-head pin tool (Kalypsys, San Diego CA). Cells were incubated with cytotoxic drugs and processed with CellTiter Glo reagent (Promega, Madison, WI) to determine viability after 48 hours. P-gp substrates were identified by comparing compound activity between paired sets of low-expressing (sensitive) and over-expressing (resistant) cell lines.
Compound,Potency,"activity change, negative = inhibition"
CN(C)CCOc1ccc2[nH]c(C(=O)N3C[C@@H](CCl)c4c3cc(O)c3ccccc43)cc2c1,0.8 nM (active),–
CC[C@H](C)[C@@H]([C@H](N)CC(=O)N1CCC[C@H]1[C@H](OC)[C@@H](C)C(=O)N[C@@H](Cc1ccccc1)c1nccs1)N(C)C(=O)[C@@H](NC(=O)[C@@H](NC)C(C)C)C(C)C,–,-28.8% (inactive)
COc1cccc2c1C(=O)c1c(O)c3c(c(O)c1C2=O)C[C@@](O)(C(=O)CO)C[C@@H]3O[C@H]1C[C@H]2[C@H](O[C@@H]3[C@@H](OC)OCCN32)[C@H](C)O1,0.2 nM (active),–
CCN(C(C)=O)[C@H]1CO[C@@H](O[C@H]2[C@H](O[C@H]3C#C/C=C\C#C[C@]4(O)CC(=O)C(NC(=O)OC)=C3/C4=C\CSSSC)O[C@H](C)[C@@H](NO[C@H]3C[C@H](O)[C@H](SC(=O)c4c(C)c(I)c(O[C@@H]5O[C@@H](C)[C@H](O)[C@@H](OC)[C@H]5O)c(OC)c4OC)[C@@H](C)O3)[C@@H]2O)C[C@@H]1OC,15 nM (active),–
COC(=O)c1cc2c3c(cc(O)c2[nH]1)N(C(=O)c1cc2cc(OC)c(OC)c(OC)c2[nH]1)CC3CCl (stereo not drawn),0.7 nM (active),–
CC(C)(C)OC(=O)Nc1ccc2[nH]c(C(=O)N3C[C@@H](CCl)c4c3cc(O)c3ccccc43)cc2c1,10.6 nM (active),–
CCN[C@H]1CO[C@@H](O[C@H]2[C@H](O[C@H]3C#C/C=C\C#C[C@]4(O)CC(=O)C(NC(=O)OC)=C3/C4=C\CSSSC)O[C@H](C)[C@@H](NO[C@H]3C[C@H](O)[C@H](SC(=O)c4c(C)c(I)c(O[C@@H]5O[C@@H](C)[C@H](O)[C@@H](OC)[C@H]5O)c(OC)c4OC)[C@@H](C)O3)[C@@H]2O)C[C@@H]1OC,4.2 nM (active),–
COc1cccc2c1C(=O)c1c(O)c3c(c(O)c1C2=O)C[C@@](O)(C(=O)CO)C[C@@H]3O[C@H]1C[C@H](N)[C@H](O)[C@H](C)O1,1190 nM (active),–
